The values below come from PubChem BioAssay (NCATS).

Assay [1] can be described thus: P-glycoprotein substrates identified in KB-8-5-11 adenocarcinoma cell line, qHTS therapeutic library screen (AID 1346987). Note: nearly all actives have a fitted effect of over 65% in size. Note: potency is the fitted concentration of half-maximal effect. The gist of the method: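 Human cervical adenocarcinoma KB-8-5-11 cells, selected in colchicine to over-express P-gp and assayed without it, were exposed for 72 h to titrated compounds. An ATP-based luminescent viability signal gave AC50.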
The test system of assay [2] is Zika virus NS2B-NS3 protease (unlinked complex). Nature of the assay: Primary screen GU Rhodamine qHTS for Zika virus inhibitors: Unlinked NS2B-NS3 protease assay (AID 1347159). Note: % is set by controls: 0 for no effect and ±100 for the full control effect; nearly all actives have a fitted effect of over 60% in size. In short, it runs like this:
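Percent inhibition came from the 15-min rise in Rhodamine110 fluorescence (1.5 microM substrate, ~15% conversion), normalized to no-inhibitor and no-enzyme wells and Hill-fitted. Unlinked protease, 25 nM, pH 8.0 Tris buffer; compounds up to 114 microM, 15-min preincubation.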
Background: qHTS replaces the single test concentration by a dilution series.

Assay [3] can be described thus: qHTS to identify inhibitors of the type 1 interferon - major histocompatibility complex class I in skeletal muscle: primary screen against the NCATS Mechanism Interrogation Plate v5.0 (MIPE) Libary (AID 1347411).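 For activity change, negative = inhibition: plate controls were vehicle for no effect and reference inhibitor for full effect.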 Note: nearly all actives have a fitted effect of over 65% in size. Note: potency is the fitted concentration of half-maximal effect. In short, it runs like this: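 IFN-beta-driven (4 ng/ml) HLA-B-HiBit expression in CRISPR-tagged C25cl48 myoblasts; compounds 11-pt, 1:3, max 46 uM, 24 hr exposure; lytic NanoLuc complementation luminescence.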

Assay [4] deals with Cytochrome P450 2D6 (Homo sapiens) (UniProt P10635). Nature of the assay: Cytochrome P450 family 2 subfamily D member 6 (CYP2D6) small molecule antagonists: luciferase biochemical (cell-free) qHTS assay (AID 1645840; active = well fitted curve in the direction sought with a large enough effect in the repeat runs; an effect the other way counts as inactive or inconclusive; note: potency is the fitted concentration of half-maximal effect; nearly all actives have a fitted effect of over 55% in size). The gist of the method:
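P450-Glo CYP2D6 system: proluciferin substrate converted by enzyme to luciferin, read by luminescence proportional to activity. Enzyme-substrate mix with compound 10 min at room temperature, then NADPH regeneration 1 h before detection reagent.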

A short description of assay [5]: qHTS drug screen for cell cycle checkpoint inhibitors in PARPi-resistant BRCA-mutant ovarian cancer cell lines. (AID 1963452; calls by dose curve). The following applies: PEO1/OlaR viability, CellTiter-Glo luminescence, 96 h, stronger effect = lower value. In short, it runs like this: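 PEO1, PEO4 and PEO1/OlaR ovarian cancer cells, 600 per well, exposed 96 h at 37C to a dilution series. Viability read by CellTiter-Glo luminescence, normalized to DMSO and empty wells; activity summarized as Z-AUC.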

Assay [6] concerns HaCat. In words: Cytotoxic Profiling of Annotated Libraries Using Quantitative High-Throughput Screening (AID 1296008). For max response: % is set by controls: 0 for no effect and ±100 for the full control effect. Note: nearly all actives have a fitted effect of over 60% in size. Note: potency is the fitted concentration of half-maximal effect. As to conditions: Five cell lines viability, CellTiter-Glo ATP luminescence, 48-72 h; max response: stronger effect = lower value. The gist of the method: (§1)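 Cytotoxicity was measured as CellTiter-Glo ATP luminescence, read after 10 min at room temperature. Compound treatment of the cells lasted 48 or 72 hr at 37 degrees Celsius in a qHTS format.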
Background: Cellular ATP, detected with luciferase, serves as a proxy for viable cell number.

Assay [7] can be described thus: qHTS assay to identify inhibitors of the type 1 interferon - major histocompatibility complex class I in skeletal muscle: Counter screen cell viability and HiBit confirmation (AID 1347412). For activity change, negative = inhibition: % is set by controls: 0 for no effect and ±100 for the full control effect. Note: nearly all actives have a fitted effect of over 60% in size. Note: potency is the fitted concentration of half-maximal effect. As to conditions: iHSKM muscle cells + IFN-b, HiBiT or CellTiter-Glo, 24 h, HiBiT. In short, it runs like this:
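HLA-B*08:01–HiBiT knock-in immortalized human myoblasts (C25cl48) stimulated with 4.0 ng/ml human IFN-beta and dosed with compound in a 12-point 1:3 titration (top final 46 uM). After 24 hrs at 37 C, HiBiT lytic luminescence or CellTiter Glo ATP read out.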

For assay [8], the system named is SKOV3. In words: Primary qHTS to identify gynecologic anti-cancer compounds using libraries of approved drugs and bioactive compounds (AID 1345084). Note: nearly all actives have a fitted effect of over 55% in size. Note: potency is the fitted concentration of half-maximal effect. The following applies: Gynecologic cancer cell panel viability, ATPlite luminescence, 48 h; series mostly up to 57.5 µM. In short, it runs like this: (§2)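 Five-concentration response, 48 h; readout is ATP-driven luciferase luminescence.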

Assay [9] addresses Catechol O-methyltransferase (Homo sapiens) (UniProt P21964). Nature of the assay: Confirmatory Screen for Target Class Profiling of Small Molecule Inhibitors of Methyltransferases (AID 1745852; calls by dose curve; note: potency is the fitted concentration of half-maximal effect). The following applies: MTase-Glo luminescence, SAH detection, recombinant enzyme; measured here: COMT max response; stronger effect = lower value.
The target in assay [10] is Guanidinoacetate N-methyltransferase (Homo sapiens) (UniProt Q14353). The assay is described as above. As to conditions: activity change, negative = inhibition: at 57.3 µM (top of the series) unless noted.
The target in assay [11] is Nicotinamide N-methyltransferase (Homo sapiens) (UniProt P40261). Described as above. The following applies: MTase-Glo luminescence, SAH detection, recombinant enzyme; measured here: NNMT max response; stronger effect = lower value.
Assay [12] concerns the target Phenylethanolamine N-methyltransferase (Homo sapiens) (UniProt P11086). The description is as above. As to conditions: MTase-Glo luminescence, SAH detection, recombinant enzyme; measured here: PNMT max response; stronger effect = lower value.
Assay [13] deals with CAOV3. Nature of the assay: Primary qHTS to identify gynecologic anti-cancer compounds using libraries of approved drugs and bioactive compounds (AID 1345084). Note: nearly all actives have a fitted effect of over 55% in size. Note: potency is the fitted concentration of half-maximal effect. As to conditions: Gynecologic cancer cell panel viability, ATPlite luminescence, 48 h; series mostly up to 57.5 µM. The gist of the method: as §2
In assay [14] the target is Cytochrome P450 2C9 (Homo sapiens) (UniProt P11712). In words: Cytochrome P450 family 2 subfamily C member 9 (CYP2C9) small molecule antagonists: luciferase biochemical (cell-free) qHTS assay (AID 1645842; active = well fitted curve in the direction sought with a large enough effect in the repeat runs; an effect the other way counts as inactive or inconclusive; note: nearly all actives have a fitted effect of over 55% in size; note: potency is the fitted concentration of half-maximal effect; for activity change, negative = inhibition: % is set by controls: 0 for no effect and ±100 for the full control effect). The gist of the method:
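P450-Glo CYP2C9 system: proluciferin substrate with enzyme in mix containing 0.4% BSA, 10 min at room temperature, then NADPH regeneration solution added and incubated 1 h at 37C. Detection reagent stopped reaction; luminescence read after 20 min as RLU.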

For assay [15], the system named is NIH3T3. In words: Cytotoxic Profiling of Annotated Libraries Using Quantitative High-Throughput Screening (AID 1296008). For max response: % is set by controls: 0 for no effect and ±100 for the full control effect. Note: nearly all actives have a fitted effect of over 60% in size. Note: potency is the fitted concentration of half-maximal effect. As to conditions: Five cell lines viability, CellTiter-Glo ATP luminescence, 48-72 h; max response: stronger effect = lower value. The gist of the method:
as §1

Where [16] appears, read: measured here: PEO1 parental Z-AUC.

Records with an inconclusive call do not appear. Activity calls are given as the source filed them. Unless noted, calls come from the whole dose curve; as a rule, active = well fitted curve in the direction sought with a large enough effect; inconclusive = small, poorly fitted or top-dose-only effect, or another doubt; inactive = no such curve, though single readings can be large; an effect the other way counts as inactive or inconclusive.

Sequence of Cytochrome P450 2D6 (Homo sapiens) (P10635 whole entry, looked up): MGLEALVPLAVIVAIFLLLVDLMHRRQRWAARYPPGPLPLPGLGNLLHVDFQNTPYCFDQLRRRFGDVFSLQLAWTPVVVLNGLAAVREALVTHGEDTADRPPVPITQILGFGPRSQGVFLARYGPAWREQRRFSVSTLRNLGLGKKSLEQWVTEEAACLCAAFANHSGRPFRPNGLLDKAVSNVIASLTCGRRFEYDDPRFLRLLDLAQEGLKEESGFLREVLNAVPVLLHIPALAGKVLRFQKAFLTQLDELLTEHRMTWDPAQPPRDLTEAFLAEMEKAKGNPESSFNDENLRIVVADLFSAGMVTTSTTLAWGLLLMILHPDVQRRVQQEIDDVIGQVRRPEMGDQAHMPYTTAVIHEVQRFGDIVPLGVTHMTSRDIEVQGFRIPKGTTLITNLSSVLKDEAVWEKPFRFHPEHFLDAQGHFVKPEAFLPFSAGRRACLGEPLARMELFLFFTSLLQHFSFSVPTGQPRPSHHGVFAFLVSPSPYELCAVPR
Sequence of Cytochrome P450 2C9 (Homo sapiens) (P11712 whole entry, looked up): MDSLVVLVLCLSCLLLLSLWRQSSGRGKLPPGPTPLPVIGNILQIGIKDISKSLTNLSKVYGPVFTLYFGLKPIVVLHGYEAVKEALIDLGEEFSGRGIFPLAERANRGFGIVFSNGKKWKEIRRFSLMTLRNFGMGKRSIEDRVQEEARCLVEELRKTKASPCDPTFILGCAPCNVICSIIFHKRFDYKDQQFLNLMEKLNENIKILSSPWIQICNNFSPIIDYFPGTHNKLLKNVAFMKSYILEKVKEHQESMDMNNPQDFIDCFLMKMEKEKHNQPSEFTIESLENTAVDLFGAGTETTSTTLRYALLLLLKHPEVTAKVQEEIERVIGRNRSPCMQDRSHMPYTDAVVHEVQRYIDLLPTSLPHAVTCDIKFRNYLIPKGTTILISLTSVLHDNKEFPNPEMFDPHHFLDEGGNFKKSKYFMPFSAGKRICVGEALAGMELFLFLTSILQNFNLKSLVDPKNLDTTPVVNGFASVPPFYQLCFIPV
Sequence of Nicotinamide N-methyltransferase (Homo sapiens) (P40261 whole entry, looked up): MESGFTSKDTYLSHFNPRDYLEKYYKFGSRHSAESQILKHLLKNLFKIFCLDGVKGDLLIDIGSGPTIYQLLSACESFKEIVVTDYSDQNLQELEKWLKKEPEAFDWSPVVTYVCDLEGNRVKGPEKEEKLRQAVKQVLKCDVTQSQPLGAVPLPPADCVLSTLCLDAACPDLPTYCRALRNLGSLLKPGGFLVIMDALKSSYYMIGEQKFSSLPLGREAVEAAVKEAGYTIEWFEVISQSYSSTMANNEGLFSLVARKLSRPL
Sequence of Phenylethanolamine N-methyltransferase (Homo sapiens) (P11086 whole entry, looked up): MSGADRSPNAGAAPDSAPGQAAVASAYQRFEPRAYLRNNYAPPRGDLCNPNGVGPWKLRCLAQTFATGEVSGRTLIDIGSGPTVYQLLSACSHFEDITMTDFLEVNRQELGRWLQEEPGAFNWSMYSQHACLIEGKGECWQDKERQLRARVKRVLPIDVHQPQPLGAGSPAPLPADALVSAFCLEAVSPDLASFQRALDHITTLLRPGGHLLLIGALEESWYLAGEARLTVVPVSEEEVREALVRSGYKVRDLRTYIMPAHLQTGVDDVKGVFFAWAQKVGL
Sequence of Catechol O-methyltransferase (Homo sapiens) (P21964 whole entry, looked up): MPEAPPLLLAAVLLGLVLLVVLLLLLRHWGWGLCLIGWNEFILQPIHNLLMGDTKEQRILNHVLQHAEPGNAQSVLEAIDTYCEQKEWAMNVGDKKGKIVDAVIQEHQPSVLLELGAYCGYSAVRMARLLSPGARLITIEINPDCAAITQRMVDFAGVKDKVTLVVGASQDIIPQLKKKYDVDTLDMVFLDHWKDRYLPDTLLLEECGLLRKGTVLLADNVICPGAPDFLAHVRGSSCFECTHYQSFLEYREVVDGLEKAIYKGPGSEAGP

With `C=CC(=O)Nc1cc(Nc2nccc(-c3cn(C)c4ccccc34)n2)c(OC)cc1N(C)CCN(C)C`, the Potency in assay [1] is 11.6 µM (active); in assay [3] it was 8.29 µM (active); in assay [4] it was 23.9 µM (active); in [6] it was 1.03 µM (active); in assay [7] it was 24.9 µM (active). For the same molecule, the Potency result in assay [2] is “inactive”. The values for the Z-AUC in assay [5], in assay [5] (setting [16]) and in [5] (measured here: PEO4 Z-AUC) were -0.422 (inactive), -0.39 and -1.1, respectively.
As to `CC1CCC(n2c3cnccc3c3cnc(Nc4ccc5c(n4)CCN(C(=O)CO)C5)nc32)CC1` (stereo not given), the Potency in assay [1] is 5.8 µM (active). Further, in [3], the activity change, negative = inhibition is -18.6% [at 8.44 µM] (inactive). Besides, the Z-AUC in assay [5] is 0.557 (inactive); in assay [5] (setting [16]) it was 1.18; in assay [5] (measured here: PEO4 Z-AUC), 0.34. In assay [6], the max response was -0.578% (inactive).
On to `OCC(Cc1ccccc1)Nc1nc(Oc2ccc3c(c2)CCC3)nc2c1ncn2Cc1ccc(-c2ccccc2)cc1` (stereo not given), for which the Potency in assay [6] is 18.4 µM (active). Further, the Potency entry in assay [8] was “inactive”.
For the molecule `O=C(NNc1ccccc1)c1ccncc1`, the Potency entry in [1], in assay [2] and in assay [3] was “inactive” in each case. In addition, the Z-AUC in [5] is 1.21 (inactive); in assay [5] (setting [16]) it was 0.257; in assay [5] (measured here: PEO4 Z-AUC), 0.154. Also, the max response in assay [6] was -7.12% (inactive).
As for `CC(C)(C)c1ccc(-c2nc3ccccc3[nH]2)cc1`, the activity in assay [9] is -68.9%; in assay [11], -65.6%; in assay [12] it was -70.3%. The Potency in assay [10] was 10.5 µM (active); in assay [8], 1 µM (active). Also, the max response in assay [6] is -8.47% (inactive).
For `O=C(NC(NC(=S)Nc1ccc(F)c([N+](=O)[O-])c1)C(Cl)(Cl)Cl)C(c1ccccc1)c1ccccc1` (stereo not given), the Potency entry in assay [2], in assay [13] and in [8] was “inactive” each time. Besides, in [6], the max response was -1.87% (inactive).
Take `CCS(=O)(=O)N(Cc1cccnc1)c1cccc(-c2ccc(C#N)cc2)c1`: the Potency in assay [1] is 23.1 µM (active); in assay [14], 9.52 µM (active). Besides, in [15], the max response was -19.5% (inactive). Further, in assay [13], the Potency entry was “inactive”.
Regarding `CC(=O)N[C@@H](CC(=O)O)C(=O)N[C@@H](CCC(=O)O)C(=O)N[C@H](C(=O)N[C@@H](CC(=O)O)C(=O)Nc1ccc2c(C)cc(=O)oc2c1)C(C)C`, the max response in [6] was -44.8% (inactive).
For the molecule `CC(C)CCC[C@@H](C)[C@H]1CC[C@H]2[C@@H]3CC=C4C[C@@H](OC(=O)NCCN(C)C)CC[C@]4(C)[C@H]3CC[C@]12C`, the Potency entry in assay [2] is “inactive”. Moreover, in assay [6], the max response is -22.1% (inactive). Moreover, the Potency in assay [8] was 22.4 µM (active).
As to `CNc1ccc([N+](=O)[O-])cc1-n1cnc(-c2ccc(C(F)(F)F)cc2)c1`, the Potency entry in assay [2] and in assay [8] was “inactive” throughout. Moreover, the results for the Potency in assay [4] and in assay [14] were 0.756 µM (active) and 3.01 µM (active), respectively. In addition, in [6], the max response was -13.4% (inactive).
`C=C1[C@@H](C2=CC(=O)OC2)CC[C@@]2(O)[C@@H]1CC1[C@H]2CC[C@@H]2C[C@@H](O[C@H]3O[C@@H](C)[C@@H](O[C@@H]4O[C@H](CO[C@@H]5O[C@H](CO)[C@@H](O)[C@H](O)[C@H]5O)[C@@H](O)[C@H](O)[C@H]4O)[C@H](OC)[C@H]3O)CC[C@]12C` (stereo not given in full): the Potency in assay [1] is 3.48 µM (active). The outcome in assay [15] was “inactive”.
For the molecule `CNCc1ccc(C)c(NC(=O)c2ccc(Nc3nc(-c4ccccc4)c4ccccc4n3)cc2)c1`, the Potency result in assay [2] and in [14] was “inactive” each time. Also, the Potency in assay [3] is 33 µM (active); in assay [15] it was 18.4 µM (active). Further, the Z-AUC in [5] was -0.484 (inactive); in assay [5] (setting [16]) it was -0.199; in [5] (measured here: PEO4 Z-AUC) it was -0.532. For the same molecule, in assay [7] (at 45.9 µM (top of the series)), the activity change, negative = inhibition was -20% (inactive).
As to `Nc1nc(NCC2CCC(CNS(=O)(=O)c3cccc4ccccc34)CC2)nc2ccccc12` (stereo not given), in assay [2], the Potency result was “inactive”. The Potency in assay [4] was 3.38 µM (active); in [14], 4.77 µM (active); in assay [15] it was 20.6 µM (active). The activity in [9] is -12.1%; in assay [11] it was -26.1%; in assay [12], -28.4%. In addition, in assay [10], the activity change, negative = inhibition was -4.41%.
